# From PubChem
# This excerpt belongs to a sample that is enriched for hits.
# Chlamy TAG: increases triacylglycerol in Chlamydomonas reinhardtii; AID 1159537; Chlamydomonas reinhardtii TAG, Nile Red fluorescence, 72 h; 44,000 compounds, 0.84% hits; calls only at 10 µM (by protocol); call rule not given here;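 further: hits raise Nile Red signal meaning more stored TAG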
# Active calls of the source: *; i = inactive; + = active, no number.
SMILES,Chlamy TAG
CCOc1ccc(C(=O)Nc2ccc([N+](=O)[O-])cn2)cc1,i
Cc1ccc(S(=O)(=O)N(CC(O)CN2CCCC2)c2cccc([N+](=O)[O-])c2)cc1 (stereo not given),i
CCN1CCN(S(=O)(=O)c2ccc(Br)cc2)CC1,i
O=C(c1ccc([N+](=O)[O-])cc1)N1CCN(CC2CC3C=CC2C3)CC1 (stereo not given),+
O=C1C(=O)N(Cc2ccc(F)cc2)c2ccc(Br)cc21,i
CN1CCN(CCOCCOc2ccccc2-c2ccccc2)CC1,i
COc1ccc(Cl)cc1S(=O)(=O)Nc1ccc(NC(C)=O)cc1,i
O=C(Nc1ccc(F)cc1)C1CC(=O)N(c2ccccc2Cl)C1 (stereo not given),i
Cc1cc(N2CCCCC2)nc(N)n1,i
C1=CC2CC1CC2CN1CCN(Cc2ccccn2)CC1 (stereo not given),i
CC(CNC(=O)c1ccc(F)cc1)CN(C)C (stereo not given),i
O=C(c1cccc(S(=O)(=O)N2CCOCC2)c1)N1CCCCC1,i
C/C(=C\c1ccccc1)CN(C)C1CCN(C)CC1,i
CCCCOC(=O)Nc1ccc(S(=O)(=O)Nc2ccc(OC)cc2[N+](=O)[O-])cc1,i
O=[N+]([O-])c1ccccc1CN1CCC(N2CCCCC2)CC1,i
O=C1Cc2ccccc2C(c2ccccc2Cl)N1 (stereo not given),i
O=C(Nc1ccc(CN2CCCC2)cc1)c1cccs1,i
NC(=O)C1CCN(C2CC(=O)N(c3ccc(F)cc3)C2=O)CC1 (stereo not given),i
CCOc1ccccc1NC(=O)CN(C)S(=O)(=O)c1ccc(Br)cc1,i
CC1(C)CCCC2=C1CC(C(=O)O)C(C(=O)N1CCCCC1)C2 (stereo not given),i
Cc1c(N2C(=O)C3C4c5ccccc5C(c5ccccc54)C3C2=O)c(=O)n(-c2ccccc2)n1C (stereo not given),i
OC1CCN(Cc2cccc(Oc3ccccc3)c2)CC1,i
CN1CCN(c2ccc(C(=O)c3ccc(Cl)cc3)cc2[N+](=O)[O-])CC1,i
Cc1sc(NC(=O)c2ccc(-c3ccccc3)cc2)c(C(N)=O)c1C,i
O=C(c1ccc([N+](=O)[O-])cc1)N1CCN(CCO)CC1,i
SMILES,Chlamy TAG
O=C(Nc1ccccc1)c1ccc(Cl)s1,i
COc1ccc(S(=O)(=O)N(CC(=O)Nc2ccccc2F)c2cc(C)cc(C)c2)cc1OC,i
Cc1ccc(S(=O)(=O)N2CCCC(C(=O)N3CCc4ccccc4C3)C2)cc1 (stereo not given),i
Cc1ccccc1C(=O)Nc1ccccc1C(=O)NCc1ccccc1,i
COc1cc(C(=O)Nc2cccc(NC(=O)c3ccccc3Cl)c2)ccc1[N+](=O)[O-],i
COc1ccc(CN2CCN(CC3CC4C=CC3C4)CC2)cc1OC (stereo not given),+
NC(=O)c1ccc(NC2CCCCC2)c([N+](=O)[O-])c1,i
COc1cc(C)c(CN2CCC(N3CCCCC3)CC2)cc1C,i
COc1cc(C(=O)Nc2nc3c(s2)CCCC3)cc(OC)c1OC,+
Cc1ccccc1OCCCCN1CCCCC1,i
C=CCn1c(SCC(=O)O)nnc1-c1ccccc1,i
COc1cc(-c2ccc(NC(=O)c3ccco3)c(OC)c2)ccc1NC(=O)c1ccco1,+
N#C/C(=C\c1ccccc1[N+](=O)[O-])c1nc(-c2ccc(Cl)cc2)cs1,i
CN1CCC(N(C)Cc2cccs2)CC1,i
Cc1cc(C)c(N)c(C)c1N,i
COc1cc(CN2CCN(Cc3ccccc3C)CC2)cc(OC)c1OC,i
CCOc1ccc(C(=O)NCCCN(C)C)cc1,i
COc1cc(C)nc(NCc2ccccc2)n1,+
COc1ccc(CN(C)C2CCCCC2)cc1C,+
COc1ccc(S(=O)(=O)N(CC(=O)NCc2ccco2)c2ccc(C)cc2)cc1,i
CCc1cccc(C)c1NC(=O)Cc1ccc(Cl)cc1,i
Fc1ccc(N2CCN(Cc3ccsc3)CC2)cc1,+
N#Cc1c(-n2ncnc2-c2ccc(F)cc2)sc2c1CCCC2,i
COc1cc2c(cc1OC)CN(Cc1ccco1)CC2,i
O=C(O)CCCNS(=O)(=O)c1ccc(Br)c(C(=O)O)c1,i
SMILES,Chlamy TAG
C1CCC(N2CCC(N3CCCCC3)CC2)CC1,i
N/C(CSc1nnc2c(n1)[nH]c1ccccc12)=N/O,i
O=C(CSc1nnnn1-c1ccc(Cl)cc1)Nc1ccc(Cl)cc1Cl,i
CC(=O)Nc1ccc(-c2ccco2)cc1,i
C=CCn1c(SCc2ccc(Cl)cc2)nc(O)cc1=O,i
O=C(NC1CCN(Cc2ccccc2)CC1)c1ccccc1Br,i
Cc1cccc(Cn2c(C(C)O)nc3ccccc32)c1 (stereo not given),i
COc1cccc(N2CCN(CC3CC4C=CC3C4)CC2)c1 (stereo not given),+
NC(=O)C1CCN(C(=O)c2ccc(CN3CCc4ccccc4C3)cc2)CC1,i
O=C(NCC12CC3CC(CC(C3)C1)C2)NC1CCCCC1,i
O=c1[nH]c(SCc2ccccc2)nc(O)c1Cc1ccccc1,i
N#C/C(=C\c1ccc(F)cc1)c1nn(-c2ccccc2)c(N)c1C#N,i
O=C(Nc1ccc(F)cc1)c1cccc(Cl)c1Cl,i
COc1ccc(N2CCN(Cc3ccsc3)CC2)cc1,+
CN1CCN(C2C3CC4CC(C3)CC2C4)CC1 (stereo not given),+
O=C(Nc1ccc(-c2nc3ccccc3o2)c(O)c1)c1cncc(Br)c1,i
Cc1nc2cc(Cl)ccc2s1,i
O=c1c(Cc2ccccc2)c[nH]c2ccccc12,i
O=C(NCC1CCCO1)c1cc(-c2ccc3c(c2)OCO3)nc2ccccc12 (stereo not given),+
Cc1cccc(-c2noc(COc3ccc(Br)cc3)n2)c1,+
CCc1cc2c(N3CCN(C(=O)c4ccccc4)CC3)ncnc2s1,i
COc1ccc(Cl)cc1NS(=O)(=O)c1cc(Cl)ccc1OC,i
CCCCC(=O)Nc1ccc(NC(=O)c2ccco2)cc1OC,i
C=CCc1cc(C)ccc1OCCOCCN1CCN(C)CC1,i
Cc1ccc(C(=O)Nc2nccs2)cc1Br,i
SMILES,Chlamy TAG
C(=C\c1ccccc1)/CN1CCN(c2ncccn2)CC1,i
O=C(CSc1ncn[nH]1)Nc1ccccc1F,i
C=CCc1cccc(C)c1OCCCN1CCCC1,i
Cc1c(N/C=C/C(=O)c2cccs2)c(=O)n(-c2ccccc2)n1C,+
CCC(CC)C(=O)N1CCCN(C(=O)C(CC)CC)CC1,i
CC1CCCC(C)N1C(=O)c1ccc(Cl)cc1 (stereo not given),i
COc1ccccc1CNC(=O)N1CCOCC1,i
OC(COc1ccc(Br)cc1)CN1CCCCCC1 (stereo not given),+
OC(COc1ccccc1Br)CN(C1CCCCC1)C1CCCCC1 (stereo not given),i
COc1ccc(C(O)=C2C(=O)C(=O)N(CCCO)C2c2cccc([N+](=O)[O-])c2)cc1 (stereo not given),i
O=S(=O)(c1ccc(Cl)c(Cl)c1Cl)N1CCN(c2ccc(F)cc2)CC1,+
